High-throughput results as filed in PubChem BioAssay.
aSyn UTR inh = 5' untranslated region of α-synuclein, MLPCN primary screen | alpha-synuclein 5'UTR reporter, inhibitor activity | inhibition, % (tested at 7.5 µM) | 0.82% of 300,000 active; in the data active = inhibition above about 60%; inconclusive = no clear call, values can overlap the other calls;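 note: H4 neuroglioblastoma cells stably carrying SNCA 5'UTR luciferase fusion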
CSC inhib = cancer stem cell inhibition | cancer stem cell-like cells viability, luminescence | inhibition, % at 7.5 µM | 1.1% of 300,000 active | AID 2717; in the data active = inhibition above about 75%; inconclusive = no clear call, values can overlap the other calls; tested in HMLE shEcad cells
697 NFkB inh = inhibitors of the PMA/ionomycin-induced NF-kB reporter in 697 B cells; 697 B-cell NF-kB luciferase reporter, 16 h; inhibition, % at 4 µM; 0.33% of 330,000 active; AID 435022; in the data active = inhibition above about 35%
Mdm2 MdmX PPI = human Mdm2/MdmX binding inhibition; O15151+Q00987; SaOS-2 split-luciferase Mdm2/MdmX complementation, luminescence; inhibition, % at 8 µM; 3% of 330,000 active; AID 485346;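 active = inhibition of at least 50% at 8 µM in the primary screen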
Target sequence (O15151 whole entry, looked up): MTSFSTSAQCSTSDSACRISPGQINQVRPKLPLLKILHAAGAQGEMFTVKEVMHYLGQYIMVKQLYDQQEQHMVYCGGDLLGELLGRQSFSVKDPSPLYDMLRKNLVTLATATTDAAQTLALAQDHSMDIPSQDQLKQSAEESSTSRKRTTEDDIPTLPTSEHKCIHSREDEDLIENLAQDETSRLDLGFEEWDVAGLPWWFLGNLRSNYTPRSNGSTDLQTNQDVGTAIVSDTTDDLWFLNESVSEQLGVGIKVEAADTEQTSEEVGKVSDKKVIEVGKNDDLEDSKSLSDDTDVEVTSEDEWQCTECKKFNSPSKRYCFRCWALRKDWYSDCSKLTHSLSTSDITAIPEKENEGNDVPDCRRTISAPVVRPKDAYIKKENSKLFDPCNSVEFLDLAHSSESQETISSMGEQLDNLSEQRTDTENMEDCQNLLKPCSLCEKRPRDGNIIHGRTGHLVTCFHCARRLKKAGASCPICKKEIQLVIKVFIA
Target sequence (Q00987 whole entry, looked up): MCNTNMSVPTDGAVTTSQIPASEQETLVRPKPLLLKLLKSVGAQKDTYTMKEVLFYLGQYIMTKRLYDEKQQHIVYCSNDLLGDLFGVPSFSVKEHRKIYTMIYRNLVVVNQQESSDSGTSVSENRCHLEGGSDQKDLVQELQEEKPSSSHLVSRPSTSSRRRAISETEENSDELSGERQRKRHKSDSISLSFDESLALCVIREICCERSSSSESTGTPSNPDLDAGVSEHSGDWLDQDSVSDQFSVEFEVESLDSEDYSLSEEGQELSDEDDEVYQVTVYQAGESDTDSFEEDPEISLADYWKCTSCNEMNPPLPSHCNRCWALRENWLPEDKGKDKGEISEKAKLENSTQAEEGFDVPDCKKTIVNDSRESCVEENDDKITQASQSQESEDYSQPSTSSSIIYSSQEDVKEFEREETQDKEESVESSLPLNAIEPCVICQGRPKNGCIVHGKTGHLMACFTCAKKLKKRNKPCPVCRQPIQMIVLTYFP
Jurkat NFkB inh = inhibitors of the PMA/ionomycin-induced NF-kB reporter in Jurkat cells. PMA/ionomycin-induced NF-kB luciferase reporter, luminescence. 0.53% of 330,000 active. inhibition, % at 4 µM. AID 435003; in the data active = inhibition above about 50%
Gli-Sufu block = antagonists of Gli-Sufu signaling | Sufu-KO-LIGHT fibroblasts, Gli luciferase reporter luminescence | inhibition, % at 5 µM | 0.74% of 340,000 active | AID 588413;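 active = inhibition above about 55%, limit read from the data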
Mdm2 MdmX conf = confirmation of human Mdm2/MdmX interaction inhibitors | shares compounds with Mdm2 MdmX PPI | Mdm2-MdmX binding, luminescent assay | inhibition, % at 8 µM | 55% of 10,000 active | AID 489028; in the data active = inhibition above about 40%
Full FLuc ctr = full-length luciferase inhibition in Mdm2/MdmX counter-screen. shares compounds with Mdm2 MdmX PPI. SaOS-2 full-length luciferase counterscreen, luminescence. inhibition, % at 8 µM. 77% of 6,200 active;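 active = mean inhibition at 8 µM reaching about 37%, which flags the compound as non-specific, limit read from the data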;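 note: p53-null SaOS-2 cells with luciferase driven by a doxycycline-inducible promoter; compound on cells about two nights before reading with doxycycline added after day one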
Each line names hits and unclear results; the compound was inactive in the other large screens (follow-up assays come after a bar, where shown). The list is not random: actives were taken first. Their share in the collection is about 4.5%.

COc1ccc(OC)c(Nc2nc(NCCCN(C)C)nc(N)c2[N+](=O)[O-])c1	none
Cc1ccc(CC(=O)Nc2nccs2)cc1	none
CC(=O)Nc1ccc(C(=O)OCC(=O)N(c2ccccc2)C2CCS(=O)(=O)C2)cc1 (stereo not drawn)	none (no result: aSyn UTR inh, CSC inhib)
O=C(CCCN1C(=O)/C(=C/c2ccccc2OC(F)F)SC1=S)Nc1cccnc1	Mdm2 MdmX PPI 84.9 (no result: aSyn UTR inh) | Mdm2 MdmX conf 58.7 | Full FLuc ctr inactive
CCOc1ccc2nc(-c3ccccc3)nc(SCC(=O)Nc3ncc(C)s3)c2c1	Mdm2 MdmX PPI 75 | Mdm2 MdmX conf inactive
Cc1cccc(C(=O)Nc2ccc(N3CCN(S(C)(=O)=O)CC3)cc2)c1	none
COc1ccccc1CCN1CCCC(CN(C)CC(C)(C)CO)C1 (stereo not drawn)	none (no result: CSC inhib)
Nc1ccc(-c2nc3ccccc3s2)cn1	none
O=C(Nc1cccc(F)c1)c1c(F)c(F)c(F)c(F)c1F	none
COC(=O)CCCC(=O)N1CCCC(CNS(=O)(=O)c2ccc(OC)cc2)C1 (stereo not drawn)	none
O=C1C(=O)N(c2nccs2)C(c2ccccc2F)/C1=C(\O)c1ccc2c(c1)OCCO2 (stereo not drawn)	Mdm2 MdmX PPI 70.7 | Mdm2 MdmX conf 68.5 | Full FLuc ctr 37.3
COc1ccc(-n2c(=S)[nH]c3cc(C(=O)NCc4ccco4)ccc3c2=O)cc1OC	none (no result: CSC inhib)
COC(=O)c1cc(=O)n(-c2ccccc2)c(=Nc2ccccc2)s1	none
O=C(Cc1c(F)cccc1Cl)N/N=C/c1cccnc1	none
Cc1c(C#N)c(NC(=O)CCl)n(Cc2cccs2)c1C	Mdm2 MdmX PPI 94.5 | Mdm2 MdmX conf 76.4 | Full FLuc ctr 38.1
COc1ccc(-c2cn3cc(Cl)ccc3n2)cc1OC	none
COC(=O)c1cc(=O)n(Cc2ccc(OC)c(OC)c2)c(=Nc2ccc(F)cc2)s1	CSC inhib 97, Mdm2 MdmX PPI 76 | Mdm2 MdmX conf inactive | Full FLuc ctr 98
CC(=O)Nc1ccc(S(=O)(=O)NNc2ccc([N+](=O)[O-])cc2)cc1	none
COc1ccc(N=C2NN=C(c3c(C)[nH]c4ccccc34)CS2)cc1	CSC inhib 101, Mdm2 MdmX PPI 54 | Mdm2 MdmX conf inactive
OC(COc1ccc(CNCCc2ccc(C(F)(F)F)cc2)cc1)CN1CCCCC1 (stereo not drawn)	aSyn UTR inh 82.2, Mdm2 MdmX PPI 99.6 | Mdm2 MdmX conf 99.0 | Full FLuc ctr 53.1
COc1ccc(C2=NN(C(=O)c3ccco3)C(c3cc4ccccc4nc3Cl)C2)cc1 (stereo not drawn)	Mdm2 MdmX PPI 81.7 | Mdm2 MdmX conf inactive
NC(=O)c1nc(-c2ccco2)nc2c1[nH]c(=O)n2-c1ccc(Cl)c(Cl)c1	Mdm2 MdmX PPI 75 | Mdm2 MdmX conf inactive
O=C(CCl)Nc1cc2[nH]c(=O)[nH]c2cc1Br	Mdm2 MdmX PPI 93.8 | Mdm2 MdmX conf 74.0 | Full FLuc ctr 60.1
COc1ccc(C(=O)/C=C/c2ccc(OC(=O)c3cc(OC)c(OC)c(OC)c3)cc2)cc1	Mdm2 MdmX PPI 57 | Mdm2 MdmX conf inactive
COc1cc(C(=O)Nc2ccc(-c3nc4cc(C)ccc4o3)c(O)c2)cc(OC)c1OC	Mdm2 MdmX PPI 74 | Mdm2 MdmX conf 52 | Full FLuc ctr 41
CC(=O)Nc1ccc(Nc2nc(C)c([N+](=O)[O-])c(Nc3ccccc3)n2)cc1	aSyn UTR inh inconclusive, Mdm2 MdmX PPI 58.1 | Mdm2 MdmX conf inactive
COc1ccc(NC(=O)CSc2nnc(Cc3cccs3)n2C)cc1	none (no result: CSC inhib)
O=C(CCS(=O)(=O)c1ccccc1)N(CCCN1CCOCC1)c1nc2ccccc2s1	Mdm2 MdmX PPI 78.2 | Mdm2 MdmX conf 43.0 | Full FLuc ctr 74.2
O=C(O)c1[nH]nc2c1COc1ccccc1-2	none (no result: aSyn UTR inh)
Cc1ccsc1/C=N/NC(=O)c1nnn(-c2nonc2N)c1CSc1ccccc1	none
O=C(O)c1cc(N/N=C/c2cccs2)ccc1Cl	none (no result: CSC inhib, Gli-Sufu block)
